XTT viability data for 40 compounds are collected here from the supplement of paper PMC6805474.

SMILES strings stand for the structures.

This assay deals with Schistosoma mansoni schistosomula (LE). Put plainly: XTT viability relative to DMSO control; higher = more viable (less active). As to conditions: 72 h; 10 µM. As for the experimental part:
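XTT/PMS was then added for a further 24 h (72 h total) and A450 was read. % viability = (sample - heat-killed control)/(DMSO control - heat-killed control) x 100, from duplicate wells in two independent experiments.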
For the compound `CC(=O)NCC1CN(c2ccc(-c3ccc(CO)cc3)c(F)c2)C(=O)O1` (stereo not given), the XTT viability turned out to be 138%.
As to `CC(=O)Oc1ccccc1C(=O)Nc1ncc([N+](=O)[O-])s1`, the XTT viability was 102%.
Regarding `N=C(N)c1ccc(OCCCCCOc2ccc(C(=N)N)cc2)cc1`, the XTT viability came to 81.9%.
In the case of `COc1ccc(C2=NCCN2)cc1-c1cn(-c2cccc(C3=NCCN3)c2)nn1`, the XTT viability was 85.9%.
The value for `COc1ccc(N(CCc2cccc(C)n2)C(=O)C2CCCCC2)cc1` was 88.7%; that for `Cc1ccc(C(=O)Nc2ccc(S(=O)(=O)O)c3cc(S(=O)(=O)O)cc(S(=O)(=O)O)c23)cc1NC(=O)c1cccc(NC(=O)Nc2cccc(C(=O)Nc3cc(C(=O)Nc4ccc(S(=O)(=O)O)c5cc(S(=O)(=O)O)cc(S(=O)(=O)O)c45)ccc3C)c2)c1` was 94.8%; that for `O=C(N[C@H](Cc1ccccc1)C(=O)Nc1ccccc1N1CCOCC1)c1cccs1` was 129%.
In the case of `COc1ccc(S(=O)(=O)Nc2ccc(CN3CCN(C(=O)c4cccc(C#N)c4)CC3)cc2)cc1` it was 144%.
For the compound `Cc1nc(-c2ccccn2)nc(NCCc2ccc(S(C)(=O)=O)cc2)c1Cl`, the XTT viability is 66.9%.
As to `Oc1c(I)cc(I)c2cccnc12`, the XTT viability was found to be 6.58%.
In the case of `Cc1ccc2nc(Cl)c(CNCc3cccs3)cc2c1` it was 83.2%.
The value for `CCOc1ccc(-c2nc(NC(=O)CS(=O)(=O)c3ccccc3)sc2C)cc1` was 61.8%; that for `c1csc(-c2cnc3sc(NCC4CCOCC4)nn23)c1` was 95.7%.
The value for `COc1cc(C2=NCCN2)cc2cc(-c3ccc(C4=NCCN4)cc3)oc12` was 4.86%; that for `CC(=O)N(CCN(C(=O)c1ccc(F)cc1)c1ccccc1)c1ccccc1` was 117%.
On to `Cc1nc(-c2ccccn2)nc(N2CCC(Cc3ccccc3)C2)c1Cl` (stereo not given), for which the XTT viability is -3.46%.
The value for `COc1ccc(C2=NN(C3CCCCCC3)C(=O)C2(C)C)cc1OCCCCOc1ccc(-c2nn[nH]n2)cc1` was 3.51%.
Turning to `CS(=O)(=O)c1ccccc1C(=O)N(Cc1ccccc1)c1ccccc1`, the XTT viability worked out at 106%.
Turning to `COc1cc(OC)cc(C(=O)NCC2Cc3cc(Cl)cc(-c4ccncc4)c3O2)c1` (stereo not given), the XTT viability came to 153%.
For the compound `O=C(NCCc1c[nH]c2ccccc12)c1cc2ccccc2oc1=O`, the XTT viability worked out at 91.2%.
The value for `CC(c1cc(Cl)cc(Cl)c1)N(C)c1ncc2c(N)nc(N)nc2n1` (stereo not given) was 42.2%; that for `OCc1ccc(-c2cncc(Nc3cccc(Cl)c3)c2)cc1` was 99.5%; that for `OCCc1ccc(Nc2nccc(-c3nnc4ccccn34)n2)cc1` was 109%.
In the case of `Cc1ccc(S(=O)(=O)Nc2ccc(CN3CCN(C(=O)c4cccc(C#N)c4)CC3)cc2)cc1` it was 131%.
For `c1ccc(Oc2ccc(-c3cc(N4CCNCC4)[nH]n3)cc2)cc1`, the XTT viability is 25.2%.
The value for `COC(=O)C1=C(C)NC(C)=C(C(=O)OC(C)C)C1c1cccc2nonc12` (stereo not given) was 63.2%.
In the case of `O=C(CN1CCOCC1)Nc1ccc2ncnc(Nc3ccc(OCc4cccc(F)c4)c(Cl)c3)c2c1` it was 125%.
In the case of `CC(=O)Nc1ccc(NC(=O)c2cc(-c3cc(Cl)ccc3O)[nH]n2)cc1` it was 94.2%.
Regarding `Cn1c(=O)c2c(S(C)(=O)=O)snc2n(C)c1=O`, the XTT viability was -0.448%.
As to `NS(=O)(=O)c1cccc(-c2ccc3ncc(N4CCOCC4)nc3c2)c1`, the XTT viability turned out to be 116%.
In the case of `Cc1cc(C(=O)Nc2cnn(Cc3ccc(Cl)cc3Cl)c2)no1`, the XTT viability was found to be 91.7%.
The value for `Nc1ncnc2c1ncn2C[C@@H](O)[C@@H](O)C(=O)O` was 63.7%; that for `c1ccc(Oc2ccc(-c3cc(N4CCOCC4)[nH]n3)cc2)cc1` was 112%; that for `O=C(Nc1nnc(-c2ccc(Cl)s2)o1)c1ccc(Cl)s1` was -3.4%.
The value for `CN1CCN(S(=O)(=O)c2ccc(-c3ccc4c(Nc5ncc(Cl)cn5)ccnc4c3)cc2)CC1` was 32.4%.
As for `Cc1cc(Nc2ccc(C(F)(F)F)cc2)n2ccnc2n1`, the XTT viability was determined as 71.7%.
With `Cc1ccc2oc(-c3cc(NC(=O)Cc4ccccc4)ccc3Cl)nc2c1`, the XTT viability was determined as 109%.
In the case of `COc1cc(C2=NCCN2)ccc1-n1cc(-c2cccc(C3=NCCN3)c2)nn1`, the XTT viability was 77.2%.
The value for `O=C(c1[nH]nc2c1CCCC2)N1CCN(Cc2ccc3c(c2)OCO3)CC1` was 89.6%.
Regarding `c1ccc(C[C@@H]2CN(c3nccc(Oc4ccc(-n5ccnc5)cc4)n3)CCN2)cc1`, the XTT viability turned out to be 94.4%.
